# An excerpt weighted towards active compounds, which were near 3.5% of everything screened.
# TEAD-YAP block – TEAD-YAP interaction inhibition; 1.4% of 640,000 active; HEK-TIYL cells, TEAD-Gal4/YAP UAS-luciferase luminescence; inhibition, % at 9.12 µM; in the data active = inhibition above about 32%;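 also: 0% = median of test compound wells and 100% = reference inhibitor wells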
# GPR151 ag – activators of human GPR151 | 1% of 650,000 active | activation, % at 11.2 µM | AID 1508602 | Q8TDV0 | PathHunter beta-arrestin GPR151 cells, luminescence; in the data active = activation above about 4.9%;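 also: 0% = median of compound wells and 100% = cells with positive control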
# FBW7 activator – activators of human E3 ligase FBW7; Q969H0; AlphaScreen FBW7–phospho-cyclin E peptide binding, activator screen; normalized activity (activation), % at 26.1 µM; 0.13% of 650,000 active; AID 1259310; in the data active = normalized activity above about 1.9%;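 also: purified mutant Fbw7 with reduced substrate affinity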
# MITF inh – blocks human microphthalmia-associated transcription factor; O75030; AlphaScreen MITF homodimerization, bead proximity signal; inhibition, % at 2.6 µM; 0.91% of 650,000 active; AID 1259374; in the data active = inhibition above about 50%;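 also: 0% = vehicle wells with protein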
# Target sequence (O75030 whole entry, looked up): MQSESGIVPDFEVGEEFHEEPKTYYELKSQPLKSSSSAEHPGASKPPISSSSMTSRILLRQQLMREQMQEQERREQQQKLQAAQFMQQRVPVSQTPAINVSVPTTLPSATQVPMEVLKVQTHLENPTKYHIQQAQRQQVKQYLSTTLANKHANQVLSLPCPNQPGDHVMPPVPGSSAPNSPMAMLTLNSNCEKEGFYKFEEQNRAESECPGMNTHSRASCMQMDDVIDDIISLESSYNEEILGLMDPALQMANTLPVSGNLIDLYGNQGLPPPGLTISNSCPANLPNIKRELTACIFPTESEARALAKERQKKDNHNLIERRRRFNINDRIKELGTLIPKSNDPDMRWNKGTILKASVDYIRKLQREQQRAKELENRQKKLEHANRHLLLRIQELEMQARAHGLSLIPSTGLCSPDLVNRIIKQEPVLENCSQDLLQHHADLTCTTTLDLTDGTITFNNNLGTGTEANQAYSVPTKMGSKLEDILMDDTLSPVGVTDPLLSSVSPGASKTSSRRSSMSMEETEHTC
# Active calls of the source: *.
SMILES,TEAD-YAP block,GPR151 ag,FBW7 activator,MITF inh
Oc1c(Br)cc(/C=C/c2ccc3cccc(O)c3n2)cc1Br,17.1,-0.8,0.3,7.0
Cc1ccc(C(=O)COC(=O)c2ccc3c(c2)C(=O)N(c2ccc(Cl)c(Cl)c2)C3=O)cc1,0.4,-0.6,-0.1,16.8
OCC1CCCCN1c1nc(-c2cccs2)nc2ccccc12 (stereo not given),74.0*,1.1,0.1,-0.3
CCOC(=O)C1=C(C)NC2=C(C(=O)CC(c3cccs3)C2)C1c1ccc(F)cc1 (stereo not given),69.6*,1.9,0.4,-2.7
COc1ccccc1CN1CCCC(C(N)=O)C1 (stereo not given),-0.8,0.6,0.0,1.6
O=C(Nc1cccc(O)c1)C1CCCCC1,-5.9,-1.7,0.1,-3.1
CSc1ccc(NC(=O)C2CC23CCN(Cc2coc4ccc(C)cc4c2=O)CC3)cc1 (stereo not given),-0.3,0.8,-0.1,3.5
Cc1ccoc1C(=O)NCC1Cc2cc(-c3cnccn3)cc(Cl)c2O1 (stereo not given),7.0,2.2,0.1,5.8
COc1ccc(NC(=O)CSc2nc3[nH]ncc3c(=O)n2-c2cccc(Cl)c2)c(OC)c1,19.9,1.7,-0.1,-0.4
COc1cc(/C=C2\N=C(c3ccc([N+](=O)[O-])cc3)OC2=O)ccc1OC(C)=O,3.5,-0.7,0.1,1.2
COc1ccc(CN2CCN(CC(C)C)C(CCO)C2)c(O)c1 (stereo not given),10.2,0.8,-0.1,7.1
Cc1ccnc(NC(c2cc(C)ccc2O)c2ccc3cccnc3c2O)c1 (stereo not given),6.5,0.1,-0.4,35.5
COc1cccc(/C=N/Nc2ncnc(N)c2[N+](=O)[O-])c1OC,46.1*,-6.0,-0.2,18.4
COCCCNC(=O)c1ccc(OC)cc1,-10.2,-1.6,0.1,23.4
COc1cc([N+](=O)[O-])cc(/C=N/NC(=O)c2cc(C)[nH]n2)c1O,-4.9,-0.9,-0.8,59.0*
N#CC1(c2ccccc2)CCc2c(sc3ncnc(Cl)c23)C1 (stereo not given),6.9,1.0,0.1,9.7
COc1cccc(-c2cc(C(=O)N3CCCC3)no2)c1,37.8*,-3.8,0.1,10.1
CC(=O)Oc1ccc(C(=O)O/N=C(\N)c2ccncc2)cc1,31.9*,-8.3,0.7,15.7
Cc1cccc(-n2ncc3c(Nc4cccc(C)c4C)ncnc32)c1,42.2*,0.0,-0.1,-5.2
Cc1c(C(=O)OCC(C)C)[nH]c2c1C(=O)CC(c1ccco1)C2 (stereo not given),48.8*,1.8,-0.4,3.2
CC(C)n1cnc2c(NCc3nc4ccccc4[nH]3)nc(Nc3cnccn3)nc21,77.6*,0.4,-0.1,4.2
CCC(CC)NC(=O)c1cc([N+](=O)[O-])ccc1Cl,22.3,1.4,0.4,8.8
COCCNC(=O)c1ccc2nc(N3CCOCC3)sc2c1,2.0,-0.1,0.2,24.1
O=C(NCCCN1CCOCC1)C1C2C=CC3(CN(Cc4cccs4)C(=O)C13)O2 (stereo not given),6.0,-0.4,0.2,10.9
COc1ccc(C2C=C(c3ccc(Br)cc3)Nc3nc4ccccc4n32)cc1 (stereo not given),-64.3,1.6,0.0,4.8
SMILES,TEAD-YAP block,GPR151 ag,FBW7 activator,MITF inh
CCOc1cccc(-c2cc(C(=O)N/N=C(\C)c3cccs3)[nH]n2)c1,-9.5,1.4,0.1,13.7
C/C(Cn1nc([N+](=O)[O-])cc1C)=N/NC(=O)c1cc(O)c(O)c(O)c1,7.9,0.4,-0.5,55.7*
Oc1ccc(/C=N/NC(=S)N2CCOCC2)cc1,50.4*,-3.0,-0.2,12.6
Cc1[nH]ncc1-c1ccc2nc(NC(=O)C3COc4ccc(F)cc4C3)sc2c1 (stereo not given),57.1*,-0.2,0.9,36.5
CN1CCOc2cc(S(=O)(=O)NCCc3ccc(Cl)cc3)ccc21,-8.0,1.4,0.0,-9.3
Oc1c(C(Nc2cccc(Cl)c2)c2ccncc2)ccc2cccnc12 (stereo not given),31.0,-0.1,-1.9,102.6*
Cc1cccc(CNC(=O)C2CC23CCN(CC2CC=CCC2)CC3)n1 (stereo not given),8.4,0.4,0.2,-0.4
CC(=O)c1cccc(-c2cnn3c(N4CCN(c5ccccn5)CC4)ccnc23)c1,3.4,-1.4,1.9*,5.9
COc1ccc(-c2nnc3n2N=C(c2ccc(C)cc2)CS3)cc1,51.6*,0.1,0.5,0.6
COc1cc(C2CC(=O)c3c([nH]c(C(=O)OCCSC)c3C)C2)cc(OC)c1OC (stereo not given),56.2*,4.9,0.2,7.0
COc1ccc(Cl)cc1S(=O)(=O)NC(C)c1ccccc1 (stereo not given),-0.6,0.6,-0.1,0.8
CCN(c1ccccc1)S(=O)(=O)c1cc(C(=O)Nc2ccc(Oc3ccccc3)cc2)ccc1F,49.0*,0.7,0.1,17.5
CS(=O)(=O)C1=NN2C(=N)/C(=C\c3ccc(SCc4ccco4)o3)C(=O)N=C2S1,4.0,0.8,-1.0,79.4*
Cc1ccc(S(=O)(=O)NC(C)(C)CO)cc1-c1nnc2c3ccccc3c(C)nn12,-3.9,1.8,-0.1,6.3
C/C=C/COC(=O)c1[nH]c2c(c1C)C(=O)CC(c1ccco1)C2 (stereo not given),56.9*,1.9,-0.1,10.0
CC(=O)OC1c2cc(C)ccc2NC(c2ccc(F)cc2)C1(C)C (stereo not given),33.8*,0.4,-0.2,8.8
CCOc1ccccc1OCC(=O)N/N=C(\CCC(=O)O)c1ccccc1,59.4*,0.3,-0.1,-5.1
Cc1c(C(=O)OCCOC(C)C)[nH]c2c1C(=O)CC(c1cccs1)C2 (stereo not given),50.5*,0.8,-0.2,-8.5
O=C(Nc1nc2ccccc2[nH]1)c1cc(F)c(F)cc1Cl,53.8*,-10.1,0.4,10.4
CCCn1c(=S)[nH]c2ccc(O)cc2c1=O,-3.6,-0.2,0.6,10.6
Cc1ccc(CSc2nnc(NC(=O)C3=NNC(=O)CC3)s2)cc1,-2.8,-1.7,-0.1,-3.9
O=C(CSc1nc2ccc([N+](=O)[O-])cc2[nH]1)Nc1ccc(F)c(F)c1,68.5*,0.2,-0.1,0.4
CNC(=S)N1CCC(NC(=O)C(Cc2ccc(OC)cc2)NC(C)=O)CC1 (stereo not given),-15.5,3.4,2.4*,4.8
C=CCN1CCN(c2c(Cl)cccc2NC(=O)C2CCCO2)CC1 (stereo not given),-3.8,-0.7,1.1,9.9
CCN(CC)c1ccc2cc(NC(=O)c3ccccc3)c(=O)oc2c1,27.9,0.0,0.7,-3.3
SMILES,TEAD-YAP block,GPR151 ag,FBW7 activator,MITF inh
Cc1ccnc(NC(c2ccc(N(C)C)cc2)c2ccc3cccnc3c2O)c1 (stereo not given),-56.3,1.9,-0.2,59.8*
Cc1cc(C)n(-c2ccc(N3CCN(C(=O)COc4ccccc4)CC3)nn2)n1,3.1,-0.8,1.4,16.7
Cc1nc2sc(C(=O)Nc3nc4ccccc4s3)c(N)c2c(C)c1C,95.8*,1.6,-0.1,7.6
O=C1CCCN1c1cccc([N+](=O)[O-])c1,7.2,-0.5,0.5,10.0
Nc1nc(Cl)cc(Oc2ccc(Cl)cc2)n1,-15.5,-0.6,0.2,-2.8
O=C(Cc1cn(-c2ccc(N3CCOCC3)nn2)c2ccccc12)Nc1ccc(Oc2ccccc2)cc1,-4.1,-1.1,0.4,-8.7

# Screens from PubChem BioAssay.
